What is called Inhibition is the percentage by which the read-out fell short of the control. A higher Inhibition goes with a response far below the control.

Inhibition data for ten compounds are collected here from ChEMBL document CHEMBL1157539, “Thousands of chemical starting points for antimalarial lead identification” (Nature, 2010).

Format in all cases: functional
Assay [1] deals with Plasmodium falciparum. Nature of the assay: GSK_TCMDC: Inhibition of Plasmodium falciparum 3D7 in whole red blood cells, using parasite LDH activity as an index of growth. Test compounds present at 2uM.
Assay [2] deals with Plasmodium falciparum. Kind of assay: GSK_TCMDC: Inhibition of Plasmodium falciparum Dd2 in whole red blood cells, using parasite LDH activity as an index of growth. Test compounds present at 2uM.
The test system of assay [3] is HepG2. Nature of the assay: GSK_TCMDC: Percent inhibition of human HepG2 cell line. Test compounds present at 10uM.

In the case of `CCc1ccccc1N1CCN(CCCC(=O)c2ccc(NC(=O)c3cc(Cl)cc(Cl)c3)cc2)CC1`, the results for the Inhibition in assay [1], in assay [2] and in assay [3] were 99%, 46% and 16%, respectively.

On to `CCOc1ccc(-c2nonc2NC(=O)c2ccccc2OC)cc1OCC`, for which the Inhibition in assay [1] was 100%; in assay [2] it was 99%; in assay [3] it was 24%.

On to `Br.Nc1ccc(-c2csc(Nc3ccncc3)n2)cc1`, for which the Inhibition in assay [1] stood at 95%; in assay [2], 50%; in assay [3], 12%.

Regarding `Cc1cccc2nc(-c3cccc(-c4ccc(NC(=O)C(C)CN5CCOCC5)cc4)c3)[nH]c12` (stereo not given), the Inhibition is reported as 93% in assay [1], 30% in assay [2] and 7% in assay [3].

In the case of `COc1ccc2c(=NN=Cc3c(OC)ccc4ccccc34)cc(C)[nH]c2c1`, the values for the Inhibition in assay [1], in assay [2] and in assay [3] were 100%, 85% and 7%, respectively.

Turning to `COc1ccc2nc(-c3cc(-c4ccc(NC(=O)CN5CCOCC5)cc4)cnc3N)[nH]c2c1`, the Inhibition in assay [1] is listed as 100%; in assay [2], 72%; in assay [3], 52%.

With `c1cc2[nH]c(CCc3nc4cc(C5=NC6CCCCC6N5)ccc4[nH]3)nc2cc1C1=NC2CCCCC2N1` (stereo not given), the Inhibition in assay [1] worked out at 93%; in assay [2], 96%; in assay [3] it was 3%.

For `CC(=O)NCCNc1cc(N2CCc3ncnc(Nc4ccc(OCc5c(F)cccc5F)c(Cl)c4)c3C2)ncn1`, the Inhibition was 100% in assay [1], 100% in assay [2] and 55% in assay [3].

As to `O=C(O)C(F)(F)F.c1ccc2c(c1)CN(Cc1cc3ccccc3[nH]1)CC1(CCN(Cc3c[nH]c4cnccc34)CC1)O2`, the Inhibition in assay [1] is 100%; in assay [2] it was 62%; in assay [3], 27%.

For the compound `CS(=O)(=O)c1ccc(CNCc2ccc(-c3ccc(-c4nc5cc(F)ccc5[nH]4)s3)cc2)cc1.O=C(O)C(F)(F)F`, the Inhibition in assay [1] was 100%; in assay [2] it was 97%; in assay [3], 22%.
